KCNQ2 pot: potentiators of rat KCNQ2 potassium channel | B-score at 10 µM | 310,000 tested, 0.54% active | CHO-K1 KCNQ2, FluxOR thallium flux fluorescence; stronger effect = higher value | AID 2239;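 active = fluorescence ratio B-score at least 3 SD of library B-scores, with initial fluorescence B-score within 3 of them, cut at about 5.3 in these data; same plate scores as AID 2156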;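 note: B-score of peak minus minimum over baseline fluorescence ratio after K+ and Tl+ stimulus; positive B-score means potentiation of KCNQ2 with more thallium influx and brighter signal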
KCNQ2 block: blocks the rat KCNQ2 potassium channel; O88943; CHO-K1 KCNQ2, FluxOR thallium flux, 20 min; stronger effect = lower value; B-score at 10 µM; 310,000 tested, 1.1% active; AID 2156;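 active = fluorescence ratio B-score at most minus 3 library SDs, with starting brightness B-score within 2 library SDs, cut at about -5.5 in these data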
Kir21 conf inh: confirmation of mouse Kir2.1 potassium channel inhibitors | Tl flux remaining, % of negative control (stronger effect = lower value), % at 10 µM | Kir2.1-expressing cells, FluxOR thallium flux fluorescence; stronger effect = lower value | 2,300 tested, 41% active | shares compounds with KCNQ2 pot;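 active = Primary-screen hit whose thallium flux fell at least 3 control SD below untreated wells in both duplicates, with normal baseline fluorescence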;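 note: 0% = blank wells without stimulus and 100% = stimulated no-compound controls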
HEK293 Tl flux: parental HEK293 activity in Kir2.1 inhibitor counter-screen. shares compounds with KCNQ2 pot. parental HEK293 cells, FluxOR thallium flux fluorescence; 0% = unstimulated blank wells. FluxOR signal as % of negative control (100 = no effect), % at 10 µM. 2,300 tested, 19% active. AID 2105;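 active = dye signal at least 3 control SD above or below untreated wells in both duplicates, raw fluorescence within 3, either direction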;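 note: percent is based on the flux ratio of peak minus minimum fluorescence over baseline F0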
CHO-K1 ctr: parental CHO-K1 activity in KCNQ2 potentiator counter-screen; activity increase over 3SD of controls, % at 10 µM; 1,200 tested, 43% active; parental CHO-K1 cells, FluxOR thallium flux fluorescence; zero = vehicle mean+3SD, 100% = vehicle-minus-blank window; shares compounds with KCNQ2 pot;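 active = signal rise of at least 3 SD above the untreated control mean, in both duplicate wells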;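 note: counter screen of KCNQ2 potentiator hits so any rise reflects channel-independent effects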
KCNQ1 sel pot: human KCNQ1 counter-target activity of KCNQ2 potentiators; shares compounds with KCNQ2 pot; CHO KCNQ1 stable, FluxOR thallium flux fluorescence; beyond 3SD, as % of vehicle-control signal; activation over 3SD threshold, % at 10 µM; 1,200 tested, 28% active;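 active = fluorescence ratio rise of at least 3 SD of vehicle wells above their mean, in both replicate wells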;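 note: 0% = vehicle mean plus 3 SD and 100% = vehicle minus unstimulated blank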
KCNQ2 pot conf: rat KCNQ2 channel potentiator confirmation | shares compounds with KCNQ2 pot | CHO-KCNQ2 cells, FluxOR thallium flux fluorescence | potentiation, less the hit threshold, % at 10 µM | 1,200 tested, 68% active | AID 2287;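 active = fluorescence ratio rising 3 SD or more over the vehicle control mean in both replicates, plus primary screen hit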;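 note: peak minus minimum thallium fluorescence divided by baseline after K/Tl stimulus; 0% = vehicle mean plus 3 SD and 100% = vehicle minus unstimulated blank difference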
Kir2-1 sel: tests whether KCNQ2 potentiators also affect mouse Kir2.1 | shares compounds with KCNQ2 pot | HEK293 Kir2.1, FluxOR thallium flux fluorescence | activity over 3SD threshold, % at 10 µM | 1,200 tested, 2% active | AID 2345;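 active = fluorescence ratio rise of at least 3 SD above the vehicle-control mean, seen in both replicates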;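 note: 0% = vehicle mean plus 3 SD and 100% = vehicle minus no-stimulus blank window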
KCNQ2 W236L pot: potentiates the retigabine-insensitive rat KCNQ2 W236L mutant channel; current increase over 3SD of negative controls (%), stronger effect = higher value, % at 25 µM; 940 tested, 10% active; CHO KCNQ2-W236L, automated patch clamp current; AID 2558; shares compounds with KCNQ2 pot;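 active = current increase at least 3 SD of the untreated controls above them in both duplicate recordings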
Target sequence (O88943 whole entry W236L, looked up): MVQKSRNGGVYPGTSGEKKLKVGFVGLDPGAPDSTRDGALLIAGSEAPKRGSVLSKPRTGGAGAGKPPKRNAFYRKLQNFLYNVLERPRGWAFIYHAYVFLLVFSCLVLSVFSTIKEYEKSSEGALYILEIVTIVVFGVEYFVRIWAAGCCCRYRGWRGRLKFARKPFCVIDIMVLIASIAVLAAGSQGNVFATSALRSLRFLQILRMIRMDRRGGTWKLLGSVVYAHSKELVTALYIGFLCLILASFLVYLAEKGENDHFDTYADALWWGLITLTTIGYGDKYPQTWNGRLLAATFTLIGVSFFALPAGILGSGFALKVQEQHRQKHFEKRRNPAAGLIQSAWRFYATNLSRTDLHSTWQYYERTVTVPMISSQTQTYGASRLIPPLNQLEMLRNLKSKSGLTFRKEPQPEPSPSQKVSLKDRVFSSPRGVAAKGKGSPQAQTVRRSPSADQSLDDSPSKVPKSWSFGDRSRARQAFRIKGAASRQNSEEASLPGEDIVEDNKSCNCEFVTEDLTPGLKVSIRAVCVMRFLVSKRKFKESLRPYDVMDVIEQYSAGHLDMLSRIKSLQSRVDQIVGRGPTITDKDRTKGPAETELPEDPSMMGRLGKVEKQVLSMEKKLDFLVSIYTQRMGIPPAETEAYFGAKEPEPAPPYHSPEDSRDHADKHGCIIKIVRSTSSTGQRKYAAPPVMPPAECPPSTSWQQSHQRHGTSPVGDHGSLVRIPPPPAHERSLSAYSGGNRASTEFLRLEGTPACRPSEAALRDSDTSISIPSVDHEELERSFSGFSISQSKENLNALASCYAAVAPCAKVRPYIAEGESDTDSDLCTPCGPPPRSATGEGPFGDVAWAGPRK
* marks the source's active call; other numbers are inactive results. Only some compounds are listed: those with a hit (about 1.6% of all), similar ones and a draw of the others.

How did O=[N+]([O-])c1ccc(Cl)c(/C=N/N2CCN(Cc3ccccc3)CC2)c1 do in these assays?
KCNQ2 block: inactive

Results for CC(C(=O)N(C)C1CCCCC1)N1CCC(C(N)=O)CC1 (configuration not stated) ?
KCNQ2 block: inactive

Results for COc1ccc(C(C)C)cc1S(=O)(=O)N1CCC(C(=O)N2CCN(C)CC2)CC1 ?
KCNQ2 block: inactive

How did O=C(Nc1nc(=O)c2ccccc2s1)c1ccc(F)cc1 do in these assays?
KCNQ2 pot: 5.81*; KCNQ2 block: inactive; Kir21 conf inh: inactive; HEK293 Tl flux: 173.5%*; CHO-K1 ctr: -4.1; KCNQ1 sel pot: -29.9; KCNQ2 pot conf: -12.2; Kir2-1 sel: -18.1

What do the screens show for `CCc1cc2c3c(c(=O)oc2cc1OCC(=O)OC)CCCC3`?
KCNQ2 block: inactive

Results for CCc1cc2c3c(c(=O)oc2cc1O)CCCC3 ?
KCNQ2 pot: 1.86; KCNQ2 block: inactive

Results for NS(=O)(=O)c1ccc(NC(=O)c2ccc(CNS(=O)(=O)c3cc(C(F)(F)F)ccc3Cl)cc2)cc1 ?
KCNQ2 block: inactive

How did O=C(CSC1CC(=O)N(c2ccc(C(=O)O)cc2)C1=O)Nc1ccc(Cl)cc1 (configuration not stated) do in these assays?
KCNQ2 pot: 1.38; KCNQ2 block: inactive

What do the screens show for `COc1ccc(C(=O)Nc2cc3c(cc2OC)CCCC3)cc1Br`?
KCNQ2 block: inactive

What do the screens show for `Cc1ccc(S(=O)(=O)N2CCCC2C(=O)NCc2ccc3c(c2)OCO3)cc1` (configuration not stated)?
KCNQ2 pot: 1.21; KCNQ2 block: inactive

How did CC1(C)C(=O)OC(c2c3ccccc3cc3ccccc23)C(C)(C)C1=O (configuration not stated) do in these assays?
KCNQ2 pot: 6.19*; KCNQ2 block: inactive; Kir21 conf inh: inactive; HEK293 Tl flux: inactive; CHO-K1 ctr: 11.8*; KCNQ1 sel pot: 90.5*; KCNQ2 pot conf: -6.1; Kir2-1 sel: -30.8

What do the screens show for `COc1cccc2c(=O)n(CC(=O)Nc3cccc(F)c3)ccc12`?
KCNQ2 pot: 1.88; KCNQ2 block: inactive

Results for O=C(NC(=S)Nc1ccccc1N1CCOCC1)c1sc2ccccc2c1Cl ?
KCNQ2 pot: 0.64; KCNQ2 block: inactive

What do the screens show for `Cc1cc(SCC(=O)NCC(c2cccs2)N2CCOCC2)c(C)cc1Br` (configuration not stated)?
KCNQ2 pot: 5.39*; KCNQ2 block: inactive; Kir21 conf inh: inactive; HEK293 Tl flux: inactive; CHO-K1 ctr: 38.0*; KCNQ1 sel pot: -10.6; KCNQ2 pot conf: -5.4; Kir2-1 sel: -48.0; KCNQ2 W236L pot: inactive

Results for CC(=O)Nc1ccc(OC(F)(F)C(F)C(F)(F)F)c(NC(C)=O)c1 (configuration not stated) ?
KCNQ2 pot: 0.69; KCNQ2 block: inactive

Results for C[C@H](CO)NC(=O)[C@H](C)[C@H]1C[C@]1(C)[C@H](NC(=O)OCc1ccccc1)c1ccccc1 ?
KCNQ2 pot: 0.67; KCNQ2 block: inactive

Results for CC1=C(C(=O)OCC2CCCCC2)C(c2cccc(O)c2)NC(=O)N1 (configuration not stated) ?
KCNQ2 pot: 17.1*; KCNQ2 block: inactive; Kir21 conf inh: inactive; HEK293 Tl flux: inactive; CHO-K1 ctr: -11.0; KCNQ1 sel pot: -20.9; KCNQ2 pot conf: 58.1*; Kir2-1 sel: -45.2; KCNQ2 W236L pot: 34.4%*

What do the screens show for `O=C(CN1C(=O)NC2(CCCC2)C1=O)OCc1ccc(Cl)cc1Cl`?
KCNQ2 pot: 0.72; KCNQ2 block: inactive

What do the screens show for `Cn1c(SCC(=O)OCc2ccccc2)nnc1-c1ccco1`?
KCNQ2 block: inactive

What do the screens show for `O=c1c(-c2ccc(Cl)cc2)[n+]([O-])c2ccccc2n1O`?
KCNQ2 pot: 6.29*; KCNQ2 block: inactive; Kir21 conf inh: inactive; HEK293 Tl flux: 220.5%*; CHO-K1 ctr: -11.7; KCNQ1 sel pot: -23.0; KCNQ2 pot conf: -1.5; Kir2-1 sel: -43.0; KCNQ2 W236L pot: inactive

What do the screens show for `C=CCn1c(C)cc(C(=O)COC(=O)COc2ccccc2C#N)c1C`?
KCNQ2 block: inactive

How did O=[N+]([O-])c1ccc(C[n+]2cccc3c4ccccc4ccc32)cc1 do in these assays?
KCNQ2 pot: 1.06; KCNQ2 block: inactive

Results for N#Cc1c(NC(=O)C2CCCO2)sc2c1CCCCCC2 (configuration not stated) ?
KCNQ2 pot: 0.02; KCNQ2 block: inactive

What do the screens show for `CCc1cc(C(=O)OC)c(NC(=O)CN2CCN(C(=O)c3ccco3)CC2)s1`?
KCNQ2 pot: 1.64; KCNQ2 block: inactive

How did Cc1cc(C)c2nc(N(CCCN(C)C)C(=O)C3=COCCO3)sc2c1 do in these assays?
KCNQ2 block: inactive

How did Cc1ccc(C(=O)Nc2nc3ccccc3c(=O)s2)cc1 do in these assays?
KCNQ2 pot: 6.07*; KCNQ2 block: inactive; Kir21 conf inh: inactive; HEK293 Tl flux: 254.5%*; CHO-K1 ctr: -14.0; KCNQ1 sel pot: -15.3; KCNQ2 pot conf: -2.5; Kir2-1 sel: -17.3

How did CCC(=O)Nc1c(C)cc(C)cc1Cl do in these assays?
KCNQ2 pot: 1.21; KCNQ2 block: inactive

How did CCCCN(C(=O)CNC(=O)c1ccco1)C(C(=O)NC1CCCCC1)c1cccnc1 (configuration not stated) do in these assays?
KCNQ2 pot: 1.25; KCNQ2 block: inactive

Results for CC(=O)CCSc1ncnc2sc(-c3ccccc3)cc12 ?
KCNQ2 block: inactive

What do the screens show for `COCC(COCCCNC(=O)Nc1ccc(Br)cc1)OC` (configuration not stated)?
KCNQ2 pot: 0.31; KCNQ2 block: inactive

How did Cc1ccc(-c2oc3ccccc3c(=O)c2O)cc1 do in these assays?
KCNQ2 pot: 5.64*; KCNQ2 block: inactive; Kir21 conf inh: inactive; HEK293 Tl flux: 162.5%*; CHO-K1 ctr: -20.6; KCNQ1 sel pot: -22.4; KCNQ2 pot conf: 21.0*; Kir2-1 sel: -37.0; KCNQ2 W236L pot: inactive

Results for Cc1ccc(S(=O)(=O)CCN2CCC(n3cccc3)CC2)cc1 ?
KCNQ2 block: inactive

Results for Cc1ccc(C)c(CN2CCC(CNC(=O)Nc3ccc(C)c(C)c3)CC2)c1 ?
KCNQ2 pot: 7.57*; KCNQ2 block: inactive; Kir21 conf inh: inactive; HEK293 Tl flux: inactive; CHO-K1 ctr: 60.1*; KCNQ1 sel pot: -11.4; KCNQ2 pot conf: 10.0*; Kir2-1 sel: -30.6; KCNQ2 W236L pot: inactive

Screening data as filed in PubChem BioAssay.
